Inconclusive results are not listed. Active and inactive are the calls of the source. Unless noted, calls come from the whole dose curve; as a rule, active = well fitted curve in the direction sought with a large enough effect in the repeat runs; inconclusive = weak or mixed curves; inactive = no such curve, though single readings can be large; an effect the other way counts as inactive or inconclusive.
Legend:
[1] = qHTS assay to test for compound auto fluorescence at 535 nm (green) in HepG2 cells (AID 720675)
[2] = qHTS assay to test for compound auto fluorescence at 590 nm (red) in HepG2 cell free culture (AID 720684)
Procedure, shortened: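 Readout: intrinsic compound fluorescence at 590 nm emission after 540 nm excitation, scaled to Rose Bengal sodium. Matrix was cell-free MEM with 10% FBS; DMSO vehicle wells served as control.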

[3] = qHTS assay to test for compound auto fluorescence at 460 nm (blue) in HepG2 cell free culture (AID 720685)
Procedure, shortened: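 Cell-free plates of MEM plus 10% FBS received 23 nL compound or DMSO vehicle; blue-channel (405/460 nm) intensity scored against triamterene as reference fluorophore.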

[4] = qHTS assay to test for compound auto fluorescence at 535 nm (green) in HepG2 cell free culture (AID 720686)
[5] = qHTS assay to test for compound auto fluorescence at 460 nm (blue) in HepG2 cells (AID 720687)
Procedure, shortened: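 Cells (2,000/well in MEM with 10% FBS) attached overnight at 37 C, then were exposed to compound or DMSO for 1 hr at 37 C, 5% CO2. Fluorescence read at Ex/Em 405/460 nm, expressed as triamterene-equivalent signal.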

[6] = target: Glucocorticoid receptor (Homo sapiens) (UniProt P04150); assay: qHTS assay to identify small molecule agonists of the glucocorticoid receptor (GR) signaling pathway (AID 720691; active = well fitted activation curve with a large enough effect in the signal ratio in the repeat runs, not every such curve was filed as active; the % refers to the signal ratio)
Chain of Glucocorticoid receptor (Homo sapiens) (P04150 whole entry, looked up): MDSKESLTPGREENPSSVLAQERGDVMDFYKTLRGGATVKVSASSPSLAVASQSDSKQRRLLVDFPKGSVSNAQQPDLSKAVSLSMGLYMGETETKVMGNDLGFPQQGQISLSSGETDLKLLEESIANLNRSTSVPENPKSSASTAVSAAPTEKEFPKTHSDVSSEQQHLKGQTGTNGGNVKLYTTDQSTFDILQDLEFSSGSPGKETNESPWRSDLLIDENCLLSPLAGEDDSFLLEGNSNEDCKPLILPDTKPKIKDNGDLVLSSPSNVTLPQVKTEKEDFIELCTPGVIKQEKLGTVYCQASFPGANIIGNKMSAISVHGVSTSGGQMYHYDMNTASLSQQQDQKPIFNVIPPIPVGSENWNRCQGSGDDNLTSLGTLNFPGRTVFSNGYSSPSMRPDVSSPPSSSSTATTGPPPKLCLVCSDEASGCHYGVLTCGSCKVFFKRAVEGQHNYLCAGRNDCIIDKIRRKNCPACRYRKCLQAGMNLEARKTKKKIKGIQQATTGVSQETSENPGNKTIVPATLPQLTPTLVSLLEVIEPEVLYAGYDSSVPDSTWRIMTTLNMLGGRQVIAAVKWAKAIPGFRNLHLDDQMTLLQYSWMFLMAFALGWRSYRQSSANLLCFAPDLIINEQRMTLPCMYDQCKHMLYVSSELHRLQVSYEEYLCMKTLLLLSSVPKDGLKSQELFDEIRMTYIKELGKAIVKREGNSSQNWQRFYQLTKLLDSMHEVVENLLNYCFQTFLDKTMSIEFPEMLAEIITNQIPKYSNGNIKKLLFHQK
Procedure, shortened: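 A HeLa cervical cancer line expressing GR and a glucocorticoid response element-driven beta-lactamase gene is treated with compounds for 18 h; LiveBLAzer B/G FRET substrate is then applied and fluorescence read.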

[7] = qHTS assay to identify small molecule antagonists of the androgen receptor (AR) signaling pathway using the MDA cell line - cell viability counter screen (AID 743041; note: nearly all actives have a fitted effect of over 45% in size)
Procedure, shortened: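 qHTS viability read-out; MDA-kb2 AR-luc; R1881-stimulated; 16 h exposure at 37C, 0% CO2; CellTiter-Fluor, 30 min; fluorescence intensity.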

[8] = tested on: thyroid hormone receptor (rat, GH3 cells); assay: qHTS assay to identify small molecule agonists of the thyroid receptor (TR) signaling pathway (AID 743066; calls by dose curve)
[9] = qHTS assay to identify small molecule antagonists of the estrogen receptor alpha (ER-alpha) signaling pathway using the BG1 cell line - cell viability counter screen (AID 743081);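 note: compound given together with 17beta-estradiol as the ER stimulus; series mostly up to about 70 µM; nearly all actives have a fitted effect of over 45% in size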
[10] = qHTS assay for small molecule disruptors of the mitochondrial membrane potential (AID 720635); note: potency is the fitted concentration of half-maximal effect
Procedure, shortened: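 HepG2 cells (2,000/well) attached overnight at 37C, then took compound for 1 hr at 37C, 5% CO2. Mito-MPS dye was added for 30 min; fluorescence was read at 490/535 nm (monomers) and 540/590 nm (aggregates).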

[11] = qHTS assay for identifying genotoxic compounds that show differential cytotoxicity against isogenic chicken DT40 cell lines with known DNA damage response pathways - wild type cell line (AID 743012); note: nearly all actives have a fitted effect of over 60% in size; note: potency is the fitted concentration of half-maximal effect
Procedure, shortened: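 300 wt DT40 cells/well; cpd (DMSO) pintool-transferred after ~0.5 h at 37 C/5% CO2; 40 h incubation; CellTiter-Glo added, 30 min RT; luminescence read.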

[12] = qHTS assay to identify small molecule antagonists of the androgen receptor (AR) signaling pathway - cell viability counter screen (AID 743033; note: nearly all actives have a fitted effect of over 45% in size)
[13] = qHTS assay to identify small molecule antagonists of the thyroid receptor (TR) signaling pathway - cell viability counter screen (AID 743064); note: nearly all actives have a fitted effect of over 50% in size; note: potency is the fitted concentration of half-maximal effect
Procedure, shortened: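 GH3.TRE-Luc rat pituitary cells carrying a TRE-luciferase reporter were treated with compound plus 1 nM T3 (final) for 23.5 h at 37 °C. Viability was then read in the same wells by CellTiter-Fluor fluorescence after a further 30 min.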

[14] = qHTS assay to identify small molecule antagonists of the thyroid receptor (TR) signaling pathway (AID 743065); note: nearly all actives have a fitted effect of over 55% in size; note: potency is the fitted concentration of half-maximal effect
Procedure, shortened: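 GH3.TRE-Luc rat pituitary cells carrying two TR response elements driving luciferase were plated for 4 h, given compound plus 1 nM T3 (final), and incubated 23.5 h at 37 C. ONE-Glo luminescence measured reporter inhibition; CellTiter-Fluor fluorescence tracked cytotoxicity.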

[15] = qHTS assay to identify small molecule antagonists of the estrogen receptor alpha (ER-alpha) signaling pathway using the BG1 cell line (AID 743080; calls by dose curve;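 note: BG1 cells stimulated with 17beta-estradiol alongside compound; nearly all actives have a fitted effect of over 25% in size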; note: potency is the fitted concentration of half-maximal effect)
Procedure, shortened: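 Luminescence from a 4×ERE-luciferase reporter in BG1-Luc-4E2 cells served as read-out. Cells, pre-cultured 5 days in stripped-serum phenol-red-free medium, were exposed to compound with 17beta-estradiol co-stimulation for 21.5 h at 37 C.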

[16] = target: Estrogen receptor (Homo sapiens) (UniProt P03372); assay: qHTS assay to identify small molecule agonists of the estrogen receptor alpha (ER-alpha) signaling pathway (AID 743075; calls by dose curve;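 note: HEK293 GripTite cells with ER-alpha and UAS-driven beta-lactamase reporter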)
Chain of Estrogen receptor (Homo sapiens) (P03372 whole entry, looked up): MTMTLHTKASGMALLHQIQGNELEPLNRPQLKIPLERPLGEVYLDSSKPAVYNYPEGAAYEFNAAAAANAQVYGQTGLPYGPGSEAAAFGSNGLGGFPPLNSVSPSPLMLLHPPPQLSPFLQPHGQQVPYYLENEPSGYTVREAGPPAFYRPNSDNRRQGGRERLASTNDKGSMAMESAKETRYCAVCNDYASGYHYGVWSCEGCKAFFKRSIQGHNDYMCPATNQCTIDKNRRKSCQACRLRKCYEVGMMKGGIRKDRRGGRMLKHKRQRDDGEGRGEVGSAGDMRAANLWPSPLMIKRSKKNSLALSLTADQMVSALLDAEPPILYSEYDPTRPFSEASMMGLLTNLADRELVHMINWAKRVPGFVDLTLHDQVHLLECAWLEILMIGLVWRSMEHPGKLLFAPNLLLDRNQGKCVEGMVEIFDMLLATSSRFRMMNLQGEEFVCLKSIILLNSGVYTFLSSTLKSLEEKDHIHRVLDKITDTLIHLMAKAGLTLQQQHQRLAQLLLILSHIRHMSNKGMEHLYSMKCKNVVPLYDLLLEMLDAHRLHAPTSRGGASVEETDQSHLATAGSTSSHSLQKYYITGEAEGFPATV

[17] = target: Estrogen receptor (Homo sapiens) (UniProt P03372); assay: qHTS assay to identify small molecule agonists of the estrogen receptor alpha (ER-alpha) signaling pathway using the BG1 cell line (AID 743079); note: nearly all actives have a fitted effect of over 20% in size
[18] = qHTS assay for small molecule agonists of the p53 signaling pathway (AID 651631; calls by dose curve; note: nearly all actives have a fitted effect of over 15% in size)
Procedure, shortened: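 HCT-116 cells carrying a stable p53 response element–beta-lactamase reporter were plated, rested 5 h at 37 °C, then exposed to compound in DMSO for 16 h at 37 °C; reporter activity was read as FRET substrate fluorescence after 2 h at room temperature.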

[19] = target: Acetylcholinesterase (Homo sapiens) (UniProt P22303); assay: Acetylcholinesterase (AChE) small molecule antagonists: enzyme-based qHTS assay (AID 1347397; calls by dose curve; note: nearly all actives have a fitted effect of over 55% in size); conditions: Potency: AChE enzyme activity inhibition; outcome: AChE enzyme activity inhibition
Chain of Acetylcholinesterase (Homo sapiens) (P22303 whole entry, looked up): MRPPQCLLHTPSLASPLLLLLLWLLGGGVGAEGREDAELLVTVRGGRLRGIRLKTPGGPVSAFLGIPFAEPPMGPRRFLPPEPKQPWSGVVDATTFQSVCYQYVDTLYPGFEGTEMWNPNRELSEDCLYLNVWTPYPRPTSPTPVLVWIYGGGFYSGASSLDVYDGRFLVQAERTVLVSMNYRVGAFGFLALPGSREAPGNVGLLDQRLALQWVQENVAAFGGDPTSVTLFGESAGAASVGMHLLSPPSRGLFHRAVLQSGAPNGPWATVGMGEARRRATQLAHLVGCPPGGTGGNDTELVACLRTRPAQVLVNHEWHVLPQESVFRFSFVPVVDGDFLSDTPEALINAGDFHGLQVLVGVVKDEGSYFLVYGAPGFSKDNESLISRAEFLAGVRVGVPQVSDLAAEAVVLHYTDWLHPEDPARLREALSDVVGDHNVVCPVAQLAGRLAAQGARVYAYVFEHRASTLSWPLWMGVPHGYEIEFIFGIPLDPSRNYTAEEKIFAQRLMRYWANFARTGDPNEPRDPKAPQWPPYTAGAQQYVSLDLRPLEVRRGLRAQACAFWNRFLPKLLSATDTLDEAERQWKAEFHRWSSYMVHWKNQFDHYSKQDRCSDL
Procedure, shortened: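 Tox21 library chemicals are tested in qHTS format against recombinant human AChE. The enzyme, dispensed at 50 mU/mL, sits with compound for 30 min at room temperature. A DTNB–acetylthiocholine cocktail follows, and colour is read after 10 min.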

[20] = target: Acetylcholinesterase (Homo sapiens) (UniProt P22303); assay: Acetylcholinesterase (AChE) small molecule antagonists: fluorescence cell-based qHTS assay (AID 1347398; calls by dose curve; note: nearly all actives have a fitted effect of over 50% in size); conditions: Potency: AChE activity; outcome: AChE activity
Procedure, shortened: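 Cellular AChE inhibition: SH-SY5Y cells treated with test chemical for 30 min at 37 C, then acetylthiocholine hydrolysis followed over 40 min at room temperature via thiocholine-reactive Thiolite Green fluorescence (490/520 nm).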

Measured: Potency

CCN(CC)/[N+]([O-])=N/O
inactive: [1] | [2] | [3] | [4] | [5] | [6] | [7] | [8] | [9]

CCCCCc1cc(O)c2c(c1)OC(C)(C)c1ccc(C)cc1-2
active: [10] 1.68 µM | [11] 9.44 µM | [13] 13.3 µM | [14] 13.3 µM | [15] 29.8 µM
inactive: [2] | [3] | [5] | [12]

COc1ccc(OC)c(C[C@H](C)N)c1
not listed: [5] | [6] | [7] | [8] | [14] | [18] | [19] | [20]
inactive: all other assays above

Clc1ccc(Cl)c(Cl)c1Cl
inactive: [18] | [19] | [20]

CO[C@H]1[C@@H](O)C[C@H](O[C@H]2[C@@H](O)C[C@H](O[C@H]3[C@@H](O)C[C@H](O[C@H]4CC[C@@]5(C)[C@H](CC[C@@H]6[C@@H]5C[C@@H](O)[C@]5(C)[C@@H](C7=CC(=O)OC7)CC[C@]65O)C4)O[C@@H]3C)O[C@@H]2C)O[C@@H]1C
active: [10] 0.699 µM | [11] 0.531 µM
inactive: [2] | [4] | [14] | [8] | [16] | [9]

COc1cc(C[C@H](C)N)c(OC)cc1C
inactive: [1] | [3] | [4] | [5] | [6] | [12] | [13] | [8] | [16] | [17] | [15]

Cc1nnc2n1-c1sc(Br)cc1C(c1ccccc1Cl)=NC2
active: [13] 21.1 µM | [14] 26.6 µM | [15] 11.9 µM
inactive: [1] | [2] | [3] | [4] | [6] | [12] | [7] | [8] | [16]

Clc1cc(Cl)c(-c2c(Cl)c(Cl)cc(Cl)c2Cl)cc1Cl
inactive: [19] | [20]

Clc1cc(Cl)c(Cl)cc1Cl
inactive: [19] | [20]

C[C@@H]1[C@@H]2Cc3ccc(O)cc3[C@@]1(C)CCN2CCc1ccccc1
inactive: [10] | [1] | [3] | [4] | [5] | [6] | [16] | [9]
active: [11] 3.81 µM | [14] 53.8 µM

CCCCNC(C)(C)[P+](=O)O
inactive: [10] | [1] | [2] | [3] | [5] | [7] | [13] | [8] | [16] | [17] | [15]

C[C@H]1CC[C@]2(NC1)O[C@H]1C[C@H]3[C@@H]4CC[C@H]5C[C@@H](O)CC[C@]5(C)[C@H]4CC[C@]3(C)[C@H]1[C@@H]2C
not listed: [3] | [6] | [10] | [13] | [14] | [19] | [20]
inactive: all other assays above

— PubChem BioAssay (Tox21)
